The panel holds about 83,000 compounds, 20% with a hit somewhere; the sample as a whole holds those more often.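 The test compound was applied at a single concentration to cells in 96-well plates for 48 hours, and percent growth was recorded.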 Activity calls are given as the source filed them. Rule for the calls: active = growth percent below 10; inactive = the rest.

For this assay, the system named is HL-60(TB) leukemia. Put plainly: NCI-60 one-dose screen, 48 h (100 = growth as untreated, 0 = no growth, -100 = all killed). The settings on record: 10 µM unless noted.
For the molecule `CN(C)c1ccc(/C=C/c2ccnc3ccccc23)cc1`, the growth was 12.6% (inactive).
Next, `O=c1c(-c2nc3ccccc3[nH]2)cc2ccccc2n1Cc1cn(Cc2ccccc2Cl)nn1`: 67.4% (inactive).
As to `O=C1Nc2ccccc2/C1=C/c1nc2ccccc2c(=O)[nH]1`, the growth is 102% (inactive).
